# Measured values reported in publication PMC7862700, “An all-to-all approach to the identification of sequence-specific readers for epigenetic DNA modifications on cytosine”.
# Tests used:
# Experiment in all cases: DAPPL (digital affinity profiling via proximity ligation, sequencing); 10 mM Tris-HCl pH 7.5, 50 mM NaCl, 1 mM DTT, 4% glycerol, room temperature, 30 min; GST-TFs on glutathione beads, 16-mer random dsDNA library, 0.1% formaldehyde crosslink after washing; high values mean tight binding
# FLI1 = molecular target: T1, FLI1 (Homo sapiens, UniProt Q01543 1-452); settings: protein: recombinant; tags: N-terminal GST; dsDNA, one strand shown
# T1 sequence: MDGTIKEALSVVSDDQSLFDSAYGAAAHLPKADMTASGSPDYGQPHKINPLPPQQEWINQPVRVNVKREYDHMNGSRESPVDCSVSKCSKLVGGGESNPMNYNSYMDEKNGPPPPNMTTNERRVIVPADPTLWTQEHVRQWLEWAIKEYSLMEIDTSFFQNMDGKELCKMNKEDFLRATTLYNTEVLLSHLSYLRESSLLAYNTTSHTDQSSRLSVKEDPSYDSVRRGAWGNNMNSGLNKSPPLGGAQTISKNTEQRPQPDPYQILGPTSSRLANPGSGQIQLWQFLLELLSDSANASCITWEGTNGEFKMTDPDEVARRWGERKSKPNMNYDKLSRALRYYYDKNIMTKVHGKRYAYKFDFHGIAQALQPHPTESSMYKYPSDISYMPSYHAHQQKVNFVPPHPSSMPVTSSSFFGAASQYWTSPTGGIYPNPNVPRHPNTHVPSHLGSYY
# Outline: (§1)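 A tag-only sample was pooled with DNA-barcoded human transcription factors that had been expressed in yeast as GST fusions and captured on glutathione beads. The pools were incubated for 30 min at room temperature with 200 nmole of a random double-stranded 16-mer DNA library in Tris/NaCl/DTT/glycerol buffer, then washed, crosslinked with 0.1% formaldehyde, proximity-ligated (BsaI/T4 ligase, 1 h, 37 °C), PCR-amplified and sequenced on an Illumina NextSeq500. Binding signal is each hexamer's read frequency for a factor divided by its frequency for the tag-only sample.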
# ELK1 = molecular target: T2, ELK1 (Homo sapiens, UniProt P19419 1-428); settings: protein: recombinant; tags: N-terminal GST; dsDNA, one strand shown
# T2 sequence: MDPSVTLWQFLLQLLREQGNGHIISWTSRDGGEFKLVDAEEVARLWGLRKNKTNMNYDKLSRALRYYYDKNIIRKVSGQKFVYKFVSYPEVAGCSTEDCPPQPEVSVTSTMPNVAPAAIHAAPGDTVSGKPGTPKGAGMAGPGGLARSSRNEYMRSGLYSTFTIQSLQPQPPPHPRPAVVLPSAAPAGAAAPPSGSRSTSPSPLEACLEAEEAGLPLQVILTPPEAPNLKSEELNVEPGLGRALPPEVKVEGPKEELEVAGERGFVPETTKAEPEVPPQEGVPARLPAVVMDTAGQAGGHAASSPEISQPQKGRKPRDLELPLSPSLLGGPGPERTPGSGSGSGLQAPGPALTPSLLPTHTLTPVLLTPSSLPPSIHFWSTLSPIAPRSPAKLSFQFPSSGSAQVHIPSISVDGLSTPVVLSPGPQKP
# Outline: as §1
# GABPA = molecular target: T3, GABPA (Homo sapiens, UniProt Q06546 1-454); settings: protein: recombinant; tags: N-terminal GST; dsDNA, one strand shown
# T3 sequence: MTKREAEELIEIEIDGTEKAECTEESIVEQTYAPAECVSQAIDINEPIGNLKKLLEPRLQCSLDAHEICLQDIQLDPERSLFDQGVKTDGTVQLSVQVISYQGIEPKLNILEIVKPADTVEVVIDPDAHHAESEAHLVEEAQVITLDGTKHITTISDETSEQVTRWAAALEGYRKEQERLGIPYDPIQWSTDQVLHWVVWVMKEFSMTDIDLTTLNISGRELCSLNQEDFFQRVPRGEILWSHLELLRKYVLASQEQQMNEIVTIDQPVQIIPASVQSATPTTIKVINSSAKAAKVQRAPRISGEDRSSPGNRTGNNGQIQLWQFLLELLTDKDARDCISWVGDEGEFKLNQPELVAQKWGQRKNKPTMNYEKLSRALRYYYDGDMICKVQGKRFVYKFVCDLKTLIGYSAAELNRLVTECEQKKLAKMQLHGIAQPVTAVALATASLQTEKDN
# Outline: as §1
# ERG = molecular target: T4, ERG (Homo sapiens, UniProt P11308 1-479); settings: protein: recombinant; tags: N-terminal GST; dsDNA, one strand shown
# T4 sequence: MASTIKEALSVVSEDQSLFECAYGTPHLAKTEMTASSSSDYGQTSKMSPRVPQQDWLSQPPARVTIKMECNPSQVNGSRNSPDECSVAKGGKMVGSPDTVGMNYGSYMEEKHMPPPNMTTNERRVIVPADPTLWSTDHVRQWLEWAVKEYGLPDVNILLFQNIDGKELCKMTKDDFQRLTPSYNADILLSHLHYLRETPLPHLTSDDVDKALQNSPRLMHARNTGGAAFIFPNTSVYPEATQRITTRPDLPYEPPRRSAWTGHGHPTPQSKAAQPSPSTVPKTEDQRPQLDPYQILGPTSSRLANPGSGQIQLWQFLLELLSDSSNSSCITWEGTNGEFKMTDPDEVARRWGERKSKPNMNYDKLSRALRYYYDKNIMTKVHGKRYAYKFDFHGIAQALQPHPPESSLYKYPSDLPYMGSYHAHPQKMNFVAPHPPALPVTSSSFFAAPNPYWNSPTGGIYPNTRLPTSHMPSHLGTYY
# Outline: as §1
# ELF1 = ELF1 (Homo sapiens, UniProt P32519 1-619); settings: protein: recombinant; tags: N-terminal GST; dsDNA, one strand shown
# Outline: as §1
# EHF = molecular target: T5, EHF (Homo sapiens, UniProt Q9NZC4 1-300); settings: protein: recombinant; tags: N-terminal GST; dsDNA, one strand shown
# T5 sequence: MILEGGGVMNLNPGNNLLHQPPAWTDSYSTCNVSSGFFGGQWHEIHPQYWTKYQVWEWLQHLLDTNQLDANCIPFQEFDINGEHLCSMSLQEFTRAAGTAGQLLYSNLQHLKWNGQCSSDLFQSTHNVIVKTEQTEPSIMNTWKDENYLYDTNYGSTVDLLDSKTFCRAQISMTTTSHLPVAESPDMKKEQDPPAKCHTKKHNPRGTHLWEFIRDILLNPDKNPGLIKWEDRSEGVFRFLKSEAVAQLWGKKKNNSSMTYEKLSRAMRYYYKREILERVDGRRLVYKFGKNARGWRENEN
# Outline: as §1
# SPI1 = SPI1 (Homo sapiens, UniProt P17947 1-270); settings: protein: recombinant; tags: N-terminal GST; dsDNA, one strand shown
# Outline: as §1
# SPIB = SPIB (Homo sapiens, UniProt Q01892 1-262); settings: protein: recombinant; tags: N-terminal GST; dsDNA, one strand shown
# Outline: as §1
# ELK3 = molecular target: T6, ELK3 (Homo sapiens, UniProt P41970 1-407); settings: protein: recombinant; tags: N-terminal GST; dsDNA, one strand shown
# T6 sequence: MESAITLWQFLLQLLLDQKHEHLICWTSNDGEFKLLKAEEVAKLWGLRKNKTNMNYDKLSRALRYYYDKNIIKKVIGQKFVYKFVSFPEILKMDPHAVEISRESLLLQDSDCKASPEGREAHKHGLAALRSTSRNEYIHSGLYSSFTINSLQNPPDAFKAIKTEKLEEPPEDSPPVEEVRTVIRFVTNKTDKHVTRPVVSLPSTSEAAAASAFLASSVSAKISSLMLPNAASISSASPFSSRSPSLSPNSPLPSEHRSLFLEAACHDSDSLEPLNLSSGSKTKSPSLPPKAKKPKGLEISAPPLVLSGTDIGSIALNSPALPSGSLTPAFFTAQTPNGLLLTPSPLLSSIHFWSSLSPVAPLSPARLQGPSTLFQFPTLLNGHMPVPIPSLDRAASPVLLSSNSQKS
# Outline: as §1
# FEV = molecular target: T7, FEV (Homo sapiens, UniProt Q99581 1-238); settings: protein: recombinant; tags: N-terminal GST; dsDNA, one strand shown
# T7 sequence: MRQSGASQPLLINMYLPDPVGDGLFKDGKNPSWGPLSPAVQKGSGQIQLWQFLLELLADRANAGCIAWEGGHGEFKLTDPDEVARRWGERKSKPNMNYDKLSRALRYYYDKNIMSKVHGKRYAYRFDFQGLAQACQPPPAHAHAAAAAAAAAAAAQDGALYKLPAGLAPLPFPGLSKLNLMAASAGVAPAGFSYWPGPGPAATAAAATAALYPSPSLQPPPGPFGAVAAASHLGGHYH
# Outline: as §1
# ETV5 = ETV5 (Homo sapiens, UniProt P41161 1-510); settings: protein: recombinant; tags: N-terminal GST; dsDNA, one strand shown
# Outline: as §1
# HSF1 = HSF1 (Homo sapiens, UniProt Q00613 1-529); settings: protein: recombinant; tags: N-terminal GST; chain copies: 3; dsDNA, one strand shown
# Outline: as §1
# SPIC = molecular target: T8, SPIC (Homo sapiens, UniProt Q8N5J4 1-248); settings: protein: recombinant; tags: N-terminal GST; dsDNA, one strand shown
# T8 sequence: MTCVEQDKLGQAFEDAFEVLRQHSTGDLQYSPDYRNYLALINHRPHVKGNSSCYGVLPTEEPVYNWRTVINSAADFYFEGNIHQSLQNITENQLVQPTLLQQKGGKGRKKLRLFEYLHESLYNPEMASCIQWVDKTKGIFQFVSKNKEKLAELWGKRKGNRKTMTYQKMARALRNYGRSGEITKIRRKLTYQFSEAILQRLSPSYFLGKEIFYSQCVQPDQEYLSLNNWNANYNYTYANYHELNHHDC
# Outline: as §1
# ELF4 = ELF4 (Homo sapiens, UniProt Q99607 1-663); settings: protein: recombinant; tags: N-terminal GST; dsDNA, one strand shown
# Outline: as §1
# ELK4 = molecular target: T9, ELK4 (Homo sapiens, UniProt P28324-2 1-405); settings: protein: recombinant; tags: N-terminal GST; dsDNA, one strand shown
# T9 sequence: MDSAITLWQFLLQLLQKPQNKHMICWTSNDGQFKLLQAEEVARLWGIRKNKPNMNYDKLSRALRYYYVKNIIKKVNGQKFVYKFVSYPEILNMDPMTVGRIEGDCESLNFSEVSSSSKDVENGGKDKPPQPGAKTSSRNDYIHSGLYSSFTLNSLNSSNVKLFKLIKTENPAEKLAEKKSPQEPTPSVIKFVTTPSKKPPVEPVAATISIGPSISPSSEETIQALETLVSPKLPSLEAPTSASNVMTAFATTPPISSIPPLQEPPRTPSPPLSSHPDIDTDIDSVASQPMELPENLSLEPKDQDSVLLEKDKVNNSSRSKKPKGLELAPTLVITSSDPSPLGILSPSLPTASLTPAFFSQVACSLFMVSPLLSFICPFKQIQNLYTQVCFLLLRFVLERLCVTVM
# Outline: as §1
# ETV2 = molecular target: T10, ETV2 (Homo sapiens, UniProt O00321 1-342); settings: protein: recombinant; tags: N-terminal GST; dsDNA, one strand shown
# T10 sequence: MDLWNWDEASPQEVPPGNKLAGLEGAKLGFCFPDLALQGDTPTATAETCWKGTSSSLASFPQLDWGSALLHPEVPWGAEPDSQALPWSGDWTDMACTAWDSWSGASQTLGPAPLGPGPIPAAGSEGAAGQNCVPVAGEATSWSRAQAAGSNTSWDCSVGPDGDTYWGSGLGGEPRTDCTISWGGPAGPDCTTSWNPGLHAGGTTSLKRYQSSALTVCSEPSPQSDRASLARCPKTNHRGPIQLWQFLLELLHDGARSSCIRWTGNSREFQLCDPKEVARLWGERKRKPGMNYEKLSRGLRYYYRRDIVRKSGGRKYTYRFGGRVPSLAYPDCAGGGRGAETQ
# Outline: as §1
# ELF3 = molecular target: T11, ELF3 (Homo sapiens, UniProt P78545 1-371); settings: protein: recombinant; tags: N-terminal GST; dsDNA, one strand shown
# T11 sequence: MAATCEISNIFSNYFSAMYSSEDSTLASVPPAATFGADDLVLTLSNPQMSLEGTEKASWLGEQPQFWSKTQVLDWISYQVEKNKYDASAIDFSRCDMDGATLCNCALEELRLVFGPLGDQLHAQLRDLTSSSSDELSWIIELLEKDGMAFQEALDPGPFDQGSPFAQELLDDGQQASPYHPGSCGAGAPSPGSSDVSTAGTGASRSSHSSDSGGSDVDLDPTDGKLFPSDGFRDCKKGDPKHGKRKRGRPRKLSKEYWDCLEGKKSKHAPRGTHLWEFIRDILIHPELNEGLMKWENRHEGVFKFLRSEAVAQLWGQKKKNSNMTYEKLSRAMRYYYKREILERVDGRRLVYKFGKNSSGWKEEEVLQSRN
# Outline: as §1
# CRX = CRX (Homo sapiens, UniProt O43186 1-299); settings: protein: recombinant; tags: N-terminal GST; dsDNA, one strand shown
# Outline: as §1
# ETV1 = ETV1 (Homo sapiens, UniProt P50549 1-477); settings: protein: recombinant; tags: N-terminal GST; dsDNA, one strand shown
# Outline: as §1
# HSF1, sequence (Q00613 whole entry): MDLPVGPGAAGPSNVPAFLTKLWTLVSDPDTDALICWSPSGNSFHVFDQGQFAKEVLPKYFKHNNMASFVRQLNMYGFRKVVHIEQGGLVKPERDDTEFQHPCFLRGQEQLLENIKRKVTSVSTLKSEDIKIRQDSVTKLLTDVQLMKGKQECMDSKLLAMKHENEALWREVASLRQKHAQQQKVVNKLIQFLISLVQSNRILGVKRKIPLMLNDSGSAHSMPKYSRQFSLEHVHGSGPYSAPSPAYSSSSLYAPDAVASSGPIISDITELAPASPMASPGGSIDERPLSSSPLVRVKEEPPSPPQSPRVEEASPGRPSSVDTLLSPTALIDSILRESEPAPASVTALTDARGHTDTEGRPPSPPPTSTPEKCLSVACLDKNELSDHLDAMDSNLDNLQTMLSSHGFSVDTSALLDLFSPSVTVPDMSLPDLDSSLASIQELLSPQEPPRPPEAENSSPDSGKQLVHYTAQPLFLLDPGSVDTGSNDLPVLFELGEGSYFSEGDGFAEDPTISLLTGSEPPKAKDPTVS
# ELF1, sequence (P32519 whole entry): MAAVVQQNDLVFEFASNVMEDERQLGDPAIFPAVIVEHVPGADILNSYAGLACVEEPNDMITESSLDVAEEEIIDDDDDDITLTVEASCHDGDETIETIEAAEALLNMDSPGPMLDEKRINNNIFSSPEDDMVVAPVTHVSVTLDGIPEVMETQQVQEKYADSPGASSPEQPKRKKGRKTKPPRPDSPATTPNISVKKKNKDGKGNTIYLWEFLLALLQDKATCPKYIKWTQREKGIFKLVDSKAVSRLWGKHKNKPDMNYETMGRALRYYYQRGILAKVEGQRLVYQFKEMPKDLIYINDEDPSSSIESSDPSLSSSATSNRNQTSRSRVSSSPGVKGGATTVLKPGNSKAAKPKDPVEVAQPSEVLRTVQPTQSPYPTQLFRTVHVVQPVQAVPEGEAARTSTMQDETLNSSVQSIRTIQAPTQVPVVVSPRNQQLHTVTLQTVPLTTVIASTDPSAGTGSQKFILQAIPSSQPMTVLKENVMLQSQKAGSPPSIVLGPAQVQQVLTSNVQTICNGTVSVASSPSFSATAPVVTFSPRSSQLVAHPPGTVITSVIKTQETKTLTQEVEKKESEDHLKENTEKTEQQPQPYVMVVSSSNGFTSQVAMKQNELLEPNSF
# CRX, sequence (O43186 whole entry): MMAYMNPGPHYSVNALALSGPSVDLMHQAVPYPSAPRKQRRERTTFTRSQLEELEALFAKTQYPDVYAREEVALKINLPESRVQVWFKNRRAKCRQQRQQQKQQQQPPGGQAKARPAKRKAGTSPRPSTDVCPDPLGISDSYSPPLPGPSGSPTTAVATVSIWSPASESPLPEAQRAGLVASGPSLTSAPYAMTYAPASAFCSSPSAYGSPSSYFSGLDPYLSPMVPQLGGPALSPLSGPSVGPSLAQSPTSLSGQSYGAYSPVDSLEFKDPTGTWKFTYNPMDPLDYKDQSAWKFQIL
# ETV1, sequence (P50549 whole entry): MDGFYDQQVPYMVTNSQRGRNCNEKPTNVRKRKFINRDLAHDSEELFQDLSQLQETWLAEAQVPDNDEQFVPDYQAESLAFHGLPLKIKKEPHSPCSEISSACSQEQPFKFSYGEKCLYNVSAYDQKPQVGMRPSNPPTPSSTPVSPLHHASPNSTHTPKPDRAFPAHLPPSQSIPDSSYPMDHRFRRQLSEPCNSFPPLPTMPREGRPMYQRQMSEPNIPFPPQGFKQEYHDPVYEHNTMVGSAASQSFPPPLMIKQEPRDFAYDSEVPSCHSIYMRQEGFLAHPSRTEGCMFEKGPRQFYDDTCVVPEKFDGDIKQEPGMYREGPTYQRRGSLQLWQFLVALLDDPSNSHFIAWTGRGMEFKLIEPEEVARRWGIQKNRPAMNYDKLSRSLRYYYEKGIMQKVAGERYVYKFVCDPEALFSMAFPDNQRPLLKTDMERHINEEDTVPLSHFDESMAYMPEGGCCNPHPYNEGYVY
# ELF4, sequence (Q99607 whole entry): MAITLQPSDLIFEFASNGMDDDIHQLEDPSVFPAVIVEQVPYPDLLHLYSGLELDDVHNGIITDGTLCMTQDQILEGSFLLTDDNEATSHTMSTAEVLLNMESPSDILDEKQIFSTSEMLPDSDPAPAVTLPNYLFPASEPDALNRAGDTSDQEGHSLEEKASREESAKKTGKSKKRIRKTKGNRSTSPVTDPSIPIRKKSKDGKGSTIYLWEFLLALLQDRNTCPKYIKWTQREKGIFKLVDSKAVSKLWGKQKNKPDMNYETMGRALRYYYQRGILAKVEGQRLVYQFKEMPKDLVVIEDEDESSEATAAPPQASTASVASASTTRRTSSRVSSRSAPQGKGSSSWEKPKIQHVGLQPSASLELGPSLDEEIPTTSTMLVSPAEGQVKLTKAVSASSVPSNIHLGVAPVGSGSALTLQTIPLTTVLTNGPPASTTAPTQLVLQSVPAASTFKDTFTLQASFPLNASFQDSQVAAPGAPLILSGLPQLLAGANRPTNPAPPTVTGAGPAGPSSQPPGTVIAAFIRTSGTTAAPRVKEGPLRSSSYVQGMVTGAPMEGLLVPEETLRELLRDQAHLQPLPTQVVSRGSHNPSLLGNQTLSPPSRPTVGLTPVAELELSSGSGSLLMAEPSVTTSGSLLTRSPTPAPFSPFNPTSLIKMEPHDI
# SPIB, sequence (Q01892 whole entry): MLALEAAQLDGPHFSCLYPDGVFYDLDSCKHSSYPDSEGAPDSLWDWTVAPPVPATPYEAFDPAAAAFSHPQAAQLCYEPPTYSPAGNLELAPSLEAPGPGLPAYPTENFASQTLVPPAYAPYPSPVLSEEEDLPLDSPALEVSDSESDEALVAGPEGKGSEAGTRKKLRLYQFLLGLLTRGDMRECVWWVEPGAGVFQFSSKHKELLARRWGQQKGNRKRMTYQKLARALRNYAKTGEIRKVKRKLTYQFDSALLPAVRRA
# ETV5, sequence (P41161 whole entry): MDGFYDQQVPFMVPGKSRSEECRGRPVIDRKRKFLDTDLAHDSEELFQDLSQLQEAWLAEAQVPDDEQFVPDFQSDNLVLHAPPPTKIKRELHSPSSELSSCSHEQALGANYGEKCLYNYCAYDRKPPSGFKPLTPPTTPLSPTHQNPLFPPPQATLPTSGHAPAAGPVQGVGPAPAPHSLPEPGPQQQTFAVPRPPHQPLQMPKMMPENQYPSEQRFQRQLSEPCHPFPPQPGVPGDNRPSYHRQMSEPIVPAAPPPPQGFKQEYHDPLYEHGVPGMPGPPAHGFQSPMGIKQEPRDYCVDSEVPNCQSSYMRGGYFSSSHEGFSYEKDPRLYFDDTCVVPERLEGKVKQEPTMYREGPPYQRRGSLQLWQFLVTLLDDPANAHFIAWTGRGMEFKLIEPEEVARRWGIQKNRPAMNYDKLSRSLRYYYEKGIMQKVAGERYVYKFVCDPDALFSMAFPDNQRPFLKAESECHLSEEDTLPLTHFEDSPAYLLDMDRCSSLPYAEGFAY
sequence,measurement,setting,value
TATACA,binding signal,FLI1,"1.32 fold enrichment (6-mer frequency, TF over GST control)"
same,binding signal,ELK1,"1.29 fold enrichment (6-mer frequency, TF over GST control)"
same,binding signal,GABPA,"1.42 fold enrichment (6-mer frequency, TF over GST control)"
same,binding signal,ERG,"1.39 fold enrichment (6-mer frequency, TF over GST control)"
same,binding signal,ELF1,"1.27 fold enrichment (6-mer frequency, TF over GST control)"
same,binding signal,EHF,"1.35 fold enrichment (6-mer frequency, TF over GST control)"
same,binding signal,SPI1,"1.32 fold enrichment (6-mer frequency, TF over GST control)"
same,binding signal,SPIB,"1.22 fold enrichment (6-mer frequency, TF over GST control)"
same,binding signal,ELK3,"1.47 fold enrichment (6-mer frequency, TF over GST control)"
same,binding signal,FEV,"1.29 fold enrichment (6-mer frequency, TF over GST control)"
same,binding signal,ETV5,"1.35 fold enrichment (6-mer frequency, TF over GST control)"
same,binding signal,HSF1,"1.27 fold enrichment (6-mer frequency, TF over GST control)"
same,binding signal,SPIC,"1.28 fold enrichment (6-mer frequency, TF over GST control)"
same,binding signal,ELF4,"1.37 fold enrichment (6-mer frequency, TF over GST control)"
same,binding signal,ELK4,"1.28 fold enrichment (6-mer frequency, TF over GST control)"
same,binding signal,ETV2,"1.28 fold enrichment (6-mer frequency, TF over GST control)"
same,binding signal,ELF3,"1.43 fold enrichment (6-mer frequency, TF over GST control)"
same,binding signal,CRX,"1.36 fold enrichment (6-mer frequency, TF over GST control)"
same,binding signal,ETV1,"1.43 fold enrichment (6-mer frequency, TF over GST control)"
